RE007 growth inh: qHTS Assay for Inhibitors of the HIV-1 protein Vpr; S. pombe RE007 Vpr strain, BacTiter-Glo ATP luminescence, 24 h; Potency, µM (top dose mostly 92.2 µM), without a hit: at the highest dose activity change, negative = less growth, usual class: inhibitors; 0.21% of 360,000 active; AID 651644, 2012; active = well fitted falling curve with a large enough effect; inconclusive = small, poorly fitted or top-dose-only effect; inactive = no such curve, though single readings can be large or run the other way; note: % is set by controls: 0 for no effect and ±100 for the full control effect; nearly all actives have a fitted effect of over 50% in size
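Fission yeast RE007 carrying one integrated HIV-1 vpr copy, seeded at OD 0.01 in PMG+AL medium with 23 nL pinned compound. Grown 24 h at 30 degrees; viability read by BacTiter-Glo luminescence after 5 min.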
Tb PYK inh: qHTS of Trypanosoma Brucei Inhibitors; TbPYK enzyme, Kinase-Glo Plus ATP luminescence, 45 min; 0.12% of 410,000 active; AID 624173, 2012; Potency, µM (doses to about 76.8 µM), for the others: at the highest dose activity, negative = inhibition, actives largely listed as inhibitors; note: % is set by controls: 0 for no effect and ±100 for the full control effect; nearly all actives have a fitted effect of over 50% in size
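Assay buffer: 50 mM TEA pH 7.2, 100 mM KCl, 10 mM MgCl2, 0.05% BSA, 0.01% Tween-20. Pyruvate kinase from T. brucei plus substrate met compound, then ADP (130 uM final). Luminescence was read post 45 min RT.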
AmpC inh no detg: qHTS Inhibitors of AmpC Beta-Lactamase (assay without detergent). P00811. AmpC nitrocefin hydrolysis, absorbance 480 nm, 0.0001% Triton. Potency, µM (series often up to 57.1 µM), without a hit: at the top dose activity change, negative = inhibition, usual class: inhibitors. 0.52% of 330,000 active;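 note: plate controls were no compound for no effect and no enzyme for full effect; nearly all actives have a fitted effect of over 20% in size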
Target sequence (P00811 whole entry, looked up): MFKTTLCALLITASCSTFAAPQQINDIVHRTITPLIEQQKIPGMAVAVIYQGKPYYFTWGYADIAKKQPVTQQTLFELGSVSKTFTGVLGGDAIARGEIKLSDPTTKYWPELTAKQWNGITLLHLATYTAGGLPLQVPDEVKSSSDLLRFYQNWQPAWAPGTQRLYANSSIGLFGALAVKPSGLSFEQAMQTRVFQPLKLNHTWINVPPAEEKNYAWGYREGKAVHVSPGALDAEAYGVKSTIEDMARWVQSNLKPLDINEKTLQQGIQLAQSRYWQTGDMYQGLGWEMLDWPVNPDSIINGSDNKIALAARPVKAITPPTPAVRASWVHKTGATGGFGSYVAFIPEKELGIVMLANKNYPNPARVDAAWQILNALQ
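20 mM phosphate pH 7.0 + 0.01% (detergent screen) or 0.0001% Triton X-100; 5.3 nM AmpC reagent; cpd preinc 15 min RT; nitrocefin (800 uM stock) to start; A480 q20 s × 4 min; Activity was normalised to no-enzyme and no-compound control wells.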
SARS PLP yeast: qHTS of Yeast-based Assay for SARS-CoV PLP | S. cerevisiae expressing SARS-CoV PLpro, growth rescue | 0.19% of 330,000 active | AID 485353, 2010 | Potency, µM (series often up to 32.9 µM), for the others: at the top dose activity, positive = growth rescue, actives largely listed as activators; calls by dose curve; note: 0% is about no effect; nearly all actives have a fitted effect of over 55% in size
AmpC detergent: qHTS Inhibitors of AmpC Beta-Lactamase (assay with detergent) | P00811 | AmpC hydrolysis of nitrocefin, absorbance 480 nm, 0.01% Triton | Potency, µM (highest dose often 114 µM), without a hit: at the highest dose activity change, negative = inhibition, actives largely listed as inhibitors | 0.041% of 370,000 active;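 note: 0% = no-compound wells and -100% = no-enzyme wells; nearly all actives have a fitted effect of over 25% in size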
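AmpC (5.3 nM in the dispensed reagent) in 20 mM phosphate pH 7.0 with 0.01% (detergent screen) or 0.0001% Triton X-100 was preincubated with compounds for 15 min at room temperature. Nitrocefin was then added from an 800 uM solution, and hydrolysis was followed at 480 nm.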
Sm TGR block: qHTS Assay for the Inhibitors of Schistosoma Mansoni Peroxiredoxins; Schistosoma mansoni thioredoxin glutathione reductase (TGR), Q962Y6; purified TGR, DTNB reduction, TNB absorbance 405 nm; Potency, µM (titrated, usually from 114 µM), inactives show top-dose activity change, negative = inhibition, most hits filed as inhibitors; 3% of 360,000 active; note: % is set by controls: 0 for no effect and ±100 for the full control effect; nearly all actives have a fitted effect of over 60% in size
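TGR 20 nM + NADPH 100 uM (dispensed conc.), cpd preinc 15 min RT; start with NADPH (500 uM addition) then DTNB (15 mM addition). Kinetic TNB absorbance, 405 nm filter. Four-parameter Hill fit across titration.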
Starred values were filed as active, the others as inactive; ? = inconclusive; · = not tested or not shown; [ ] = another dose, or the depositor's remark. Hits are enriched below; roughly 3.3% of the tested compounds scored in any of these assays. Unless noted, calls come from the whole dose curve; as a rule, active = well fitted curve in the direction sought with a large enough effect; inconclusive = small, poorly fitted or top-dose-only effect, or another doubt; inactive = no such curve, though single readings can be large; an effect the other way counts as inactive or inconclusive. Potency is the fitted concentration of half-maximal effect.

SMILES	RE007 growth inh	Tb PYK inh	AmpC inh no detg	SARS PLP yeast	AmpC detergent	Sm TGR block
O=C(Nc1ccccc1F)c1cnc(N2CCCCC2)c2ccccc12	·	1.6%	·	·	-7.3%	-3.0%
CCCCn1c(NC(=O)c2ccco2)c(C(=O)OCC)c2nc3ccccc3nc21	-6.6%	-11.0%	60.3%	1.1%	-12.8%	25.1µM*
COc1ccccc1CNC(=O)Cn1c(=O)oc2cc(S(=O)(=O)NCc3ccccc3)ccc21	·	-7.5%[15.4 µM]	·	·	3.5%	2.1%
COc1ccc(-c2c3c(=O)n(C)c(=O)n(C)c3cn2-c2ccc(O)cc2)cc1	2.0%	-4.2%	-34.8%	1.6%	-9.2%	44.7µM*
Cn1nnnc1Sc1ncnc2scc(-c3ccc[nH]3)c12	·	-9.2%	-20.9%	-4.3%	3.7%	11.2µM*
O=C(Nc1cccc(-c2nc3ncccc3o2)c1)c1ccc(-c2cccc(Cl)c2Cl)o1	·	-5.4%	·	·	0.8%	?
COc1ccc(NC(=O)C2CCC(C(C)(C)C)CC2)cc1S(=O)(=O)N1CCOCC1 (stereo not drawn)	10.1%	2.5%	192.8%	0.8%	3.6%	39.8µM*
CCc1nc2ccc(C(=O)NCCc3ccc(OC)c(OC)c3)cc2nc1CC	3.2%	-2.0%	121.9%	-6.1%	-11.6%	-3.3%
O=C(Nc1ccc(F)cc1)c1cc(S(=O)(=O)N2CCCCC2)cs1	10.8%	-7.3%	22.4µM*	-1.8%	4.0%	-23.6%
COc1ccc(-n2c(O)c(C=NCc3ccc4c(c3)OCO4)c(=O)[nH]c2=O)cc1	-6.5%	0.4%	-18.7%	-0.9%	-2.6%	14.1µM*
Cc1ccc(CCNC(=O)c2cc(C)nc3c2c(C)nn3-c2ccc(C)cc2)cc1	·	2.1%	·	·	-4.4%	29.1%
COc1ccc2c(c1)c1c(c(=O)n(Cc3ccccc3)c(=O)n1Cc1ccccc1)n2C	·	1.5%	·	·	-0.6%	1.3%
O=C(c1cc2nc(-c3ccco3)cc(C(F)(F)F)n2n1)N1CCCCCC1	-3.8%	-2.4%	30.4%	5.8%	-10.9%	35.5µM*
CCOC(=O)N1CCN(C(=O)Nc2sc3nc4n(c(=O)c3c2C)CCC(C)CC4)CC1 (stereo not drawn)	0.0%	-14.8%	58.6%	-2.3%	-13.7%	2.82µM*
O=C(O)CCc1ccc(-c2cccs2)n1NC(=O)c1ccc(Cl)cc1	-9.7%	1.0%	-32.3%	-2.5%	-20.0%	50.1µM*
CC(=O)Cc1nsc(NC(=O)c2ccc(Br)o2)n1	-4.3%	1.8%	-16.5%	-5.1%	-6.8%	-23.4%
COC(=O)CNc1c(-c2ccccn2)nc2ccc(Br)cn12	-16.5%	-5.1%	2.2%	-1.8%	?	39.8µM*
O=C(O)CCc1ccc(-c2cccs2)n1NC(=O)c1ccc(Cl)cc1Cl	-10.1%	-4.5%	-11.2%	9.2%	-4.5%	0.0%
CCOc1cc(-c2ccc(OC(=O)c3ccccc3F)cc2)cc(=O)c2c(C)oc(C)c12	·	-27.2%	·	·	29.8%	-15.5%
COC(=O)c1cc(OC)c(OC)cc1NCC(=O)Nc1ccc(OC)c(OC)c1	10.9%	-8.1%	-15.7%	7.9%	3.1%	-0.7%
CCOC(=O)N1C(=O)[C@](CC)(c2ccccc2)N1C(=O)OCC	2.8%	-8.4%	-1.0%	2.6%	?	2.82µM*
CC(C)Oc1ccc(C(=O)Nc2c(C(=O)Nc3cccc(F)c3)oc3ccccc23)cc1	·	0.3%	·	·	-4.4%	-9.1%
Cc1ccc(N2C(=O)N(CC(=O)Nc3cccc(Cl)c3)C(=O)C2C)cc1 (stereo not drawn)	2.8%	-9.7%	70.3%	0.4%	?	-6.1%
COc1ccccc1N(C(=O)CCl)c1cn(C(C)=O)c2ccccc12	-0.3%	2.1%	42.4%	-1.3%	-0.7%	3.16µM*
Cc1ccc(C(=O)NCc2ccc(N(C)C)cc2)cc1NC(=O)c1nsc2ccccc12	·	2.1%	·	·	-7.7%	-17.0%
SMILES	RE007 growth inh	Tb PYK inh	AmpC inh no detg	SARS PLP yeast	AmpC detergent	Sm TGR block
O=C(N/N=C/C=C\c1ccco1)c1cccs1	1.5%	-9.0%	-29.4%	2.0%	1.0%	11.2µM*
Cc1ccc(-c2csc(NC(=S)NC(=O)/C=C/c3ccco3)n2)cc1	13.0%	-11.3%	3.98µM*	-3.6%	0.5%	-14.3%
CC1=CC(=NOC(=O)c2cccc([N+](=O)[O-])c2)C=C(C)C1=O	-2.9%	0.1%	-10.4%	-15.0%	-5.9%	2.82µM*
COc1ccc(CN(CCC(c2ccco2)C(C)C)C(C)=O)cc1OC (stereo not drawn)	3.0%	3.1%	112.9%	2.3%	-2.4%	?
Cc1cc(Nc2cc(Cl)ccc2C)n2nc(Cc3ccccc3)nc2n1	·	-4.2%	·	·	17.9%	1.1%
C=CCN1C(=O)/C(=C/c2cccs2)C(=O)NC1=S	?	35.5µM*	-31.0%	3.8%	-4.7%	10µM*
COC(=O)c1cc(OC)c(OC)c(OC)c1NC(=O)c1cc(=O)n(C)c(=O)n1C	·	-6.1%	·	·	-0.1%	-9.5%
CCc1nc(-c2cc(S(=O)(=O)N3CCN(c4ccc(F)cc4)CC3)ccc2OC)no1	·	10.0%	·	·	11.1%	1.0%
COc1ccc(-c2c3c(=O)n(C)c(=O)n(C)c3cn2-c2ccccc2)cc1	-2.4%	-8.5%	21.1%	-4.1%	?	-15.7%
COc1ccc2ccc(O)c(CN3CCN(S(=O)(=O)c4cc([N+](=O)[O-])ccc4C)CC3)c2c1	-9.5%	1.6%	-29.4%	1.3%	-16.6%	1.58µM*
O=C(N/N=C/C=C/c1ccco1)/C(=C/c1ccccc1)NC(=O)c1ccccc1	-17.3%	-6.8%	-41.4%	3.0%	?	44.7µM*
Cc1nc(N2CCN(C)CC2)c2sc(=S)n(-c3ccccc3)c2n1	5.2%	4.6%	-10.7%	-12.7%	-9.4%	-0.2%
Cc1cccc2c1c1ccc3c(c1n2C)C(=O)C=CC3=O	·	-7.5%	-52.4%	0.9%	4.8%	2.51µM*
CC(C)CC(=O)Nc1ccc2c(c1)OCO2	-21.6%	2.1%	-11.3%	1.2%	-5.5%	·
Cc1cc(C)n(CCc2nc(-c3ccc(C)o3)cs2)n1	-10.5%	-14.9%	-4.1%	4.0%	-1.4%	7.94µM*
O=C(CN(CCc1ccccc1)C(=O)Cn1nnc(-c2cccs2)n1)NCc1ccco1	15.8%	8.0%	-8.4%	-1.0%	?	50.1µM*
O=[N+]([O-])c1ccc(/C=[N+](\[O-])[C@@H]2CCCC[C@@H]2/[N+]([O-])=C/c2ccc([N+](=O)[O-])o2)o1	-17.1%	3.9%	-7.4%	-8.0%	3.3%	3.55µM*
N#CC(C#N)=Cc1ccc(OCC(=O)N2CCOCC2)cc1	2.4%	4.1%	-18.3%	-2.6%	-4.2%	2.51µM*
